Laboratory results reported in the supplement of paper PMC10338343.
± gives the standard deviation.

System: MILI (PIWIL2) piRISC loaded with piRNA #1 (26 nt)
Assay: pre-steady-state target cleavage rate (min^-1); guide: piRNA #1 5'p-UGAGGUAGUAGGUUGUAUAGUAUCCA; MIWI and MILI are mouse PIWI proteins and EfPiwi is from a freshwater sponge; tags in brackets are library labels; higher = faster piRNA-guided slicing of the target
Conditions: auxiliary factor: 500 nM mouse GTSF1
Summary of the method: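 In HEPES–potassium acetate buffer at 33 °C, […] transcribed, DNA-blocked target RNA library was mixed with 1 nM active affinity-purified piRISC carrying one synthetic guide, with or without 500 nM GTSF1 partner protein, for 0–8 or 0–960 min. Uncleaved targets were sequenced and normalised to depth and to weakly complementary targets; three trials were pooled and k3 was capped at 0.0001 min^-1. The pre-steady-state cleavage rate followed from a burst-and-steady-state fit.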
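Also: 1 nM active piRISC with 0.1 nM target library at 33 °C single turnover.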

| Sequence | pre-steady-state target cleavage rate |
| --- | --- |
| GGAGACGAUAGUAUAGAACCUACUACCUCA | 0.158 ± 0.013 |
| GGAGAGGAUUCUAUACAACCUACUACCACA | 0.113 ± 0.011 |
| GGAGAGGAUUCUAUACAACCUAGUACCUCA | 0.0548 ± 0.0098 |
| GGAGACCUAUGAUUACAACCUACCUACCUCA | 0.00646 ± 0.0028 |
| GGAGACCUAACUAUAUCAACCUACUACCUCA | 0.00944 ± 0.004 |
| GGAGACCUAUGUAUAGAAGCUACUACCUCA | 0.0984 ± 0.013 |
| GGAGUGGAUACUAUACAACCUACUACCACA | 0.113 ± 0.0097 |
| GGAGACCAUACUAUACAAGCUACAACCUCA | 0.212 ± 0.022 |
| GGAGACCAUACUAUACUUCCUACUACCUCA | 0.226 ± 0.021 |
| GGAGACCUAACAAUACUACCUACUACCUCA | 0.0399 ± 0.013 |
| GGAGACCUAUCUAUCCAACCUACUACCUCA | 0.0742 ± 0.0096 |
| GGAGACCUAUGUAUACAACCUACUACCUACA | 0.0588 ± 0.0083 |
| GGAGACCUUACUAUACAACCUAACUACCUCA | 0.0162 ± 0.0034 |
| GGAGACCUUACUAUACAACCUACAAGCUCA | 0.103 ± 0.03 |
| GGAGACCUAUCUAUACAACCUACAACCUGA | 0.0151 ± 0.0061 |
| GGAGACCUAACUUUACAUCCUACUACCUCA | 0.143 ± 0.025 |
| GGAGACCUAUGUAUACAACGUUCUACCUCA | 0.00392 ± 0.0018 |
| GGAGACCAUACUAAACAACCUACUACCACA | 0.233 ± 0.026 |
| GGAGACCUAUGAUAACAACCUACGUACCUCA | 0.00286 ± 0.0027 |
| GGAGACCUAUGAAUACAUCCUACUUCCUCA | 0.00892 ± 0.0025 |

| Sequence | pre-steady-state target cleavage rate |
| --- | --- |
| GGAGACCACUACUAUACAACCUACUACCUCA | 0.149 ± 0.016 |
| GGAGACCUAUGAUAUGUUGCUACUAGGACA | < 0.0001 |
| GGAGACCUUACAAUACAACCUACUACGUCA | 0.0615 ± 0.009 |
| GGAGACCUAACCUAUACAACCUACUACCUCA | 0.107 ± 0.056 |
| GGAGACCUAUGAAUACAAGCUACUACCUCA | 0.0349 ± 0.0069 |
| GGAGACCUUUCUAUACAACCAACUACCUCA | 0.00462 ± 0.0029 |
| GGAGACCUAUGUUUACAACCUACUACCUGA | 0.00584 ± 0.0023 |
| GGAGACCUAUGUAUACAAGCUACAACCUCA | 0.0946 ± 0.011 |
| GGAGACCAUAGUAUACAACCUACUACCACA | 0.133 ± 0.015 |
| GGAGACCUAACUAAACAAGCUACUACCUCA | 0.15 ± 0.02 |
| GGAGACCUAUCUAUACAAGCUAGUACCUCA | 0.107 ± 0.017 |
| GGAGACCUAUGAUAUGUUCCUACUACGUGA | < 0.0001 |
| GGAGAGGAUUCUAUACAACCUACUACGUCA | 0.0519 ± 0.0081 |
| GGAGACCUAUCUAUUCAACCUACUUCCUCA | 0.0412 ± 0.0086 |
| GGAGACCUAUGUAUACAACCUACUACUCA | 0.063 ± 0.013 |
| GGAGACCAUACUAUAGAACCUACUACCUGA | 0.00906 ± 0.0046 |
| GGAGACCUAUGAUAACAACCUACUACCUCU [g2:g16:cont:t1U] | 0.00588 ± 0.0024 |
| GGAGACCUAUGUAUAGAACGUACUACCUCA | 0.00362 ± 0.0018 |
| GGAGACCUAUGAAUACAACCUACUCACCUCA | 0.004 ± 0.0026 |
| GGAGACCUAUGAUAUGAACGUACAACCUCA | < 0.0001 |
